In PubChem BioAssay (EPA / NIEHS):
Records with an inconclusive call do not appear. Calls of active or inactive are those of the source. How the source made its calls, unless noted: active means hit-call score of the fitted dose curve at least 0.9, where 1 is the maximum; inactive means score below 0.9.

Tests used:
[1] = CCTE_Shafer_MEA_acute_burst_number: CCTE's Neural Acute Assay for Single-Electrode Bursts, Shafer Lab (AID 2284013)
Procedure, shortened: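 Percent change in single-electrode burst number per well, from 40-min recordings taken before and after adding compound (0.03-40 uM) to primary rat cortical neurons on MEA plates at DIV 13 or 15, 37 C.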

[2] = CCTE_Shafer_MEA_acute_burst_duration_mean: CCTE's Neural Acute Assay for Mean Burst Duration, Shafer Lab (AID 2284014);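 further: hits are decreases in mean burst duration relative to DMSO controls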
Procedure, shortened: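 Rat cortical cultures, DIV 13/15; 40 min baseline, then 40 min with compound (0.03-40 uM), 37 C. Spikes: 300-5000 Hz band-pass, 8x rms threshold. Read-out: % change in mean single-electrode burst duration, DMSO-referenced, loss direction.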

[3] = CCTE_Shafer_MEA_acute_per_burst_spike_number_mean: CCTE's Neural Acute Assay for Average Number of Spikes Per Burst, Shafer Lab (AID 2284015);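 further: hits are decreases in mean spikes per burst versus baseline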
Procedure, shortened: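 We recorded spontaneous network firing of rat cortical neurons for 40 min before and 40 min during exposure to compound at 0.03-40 uM, at 37 C. Spikes were detected adaptively at 8x rms noise, and the change in average spikes per burst was fitted against DMSO.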

[4] = CCTE_Shafer_MEA_acute_interburst_interval_mean: CCTE's Neural Acute Assay for Mean Interburst Interval, Shafer Lab (AID 2284016);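 further: percent change of mean interburst interval versus each well's own pre-dose baseline; curves fitted for decrease in interburst interval relative to DMSO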
Procedure, shortened: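 MEA recording of spontaneous network bursting in primary rat cortical cultures; mean interburst interval was compared before and after a 40-min compound exposure (0.03-40 uM) and expressed as percent change, relative to DMSO.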

[5] = CCTE_Shafer_MEA_acute_burst_percentage_mean: CCTE's Neural Acute Assay for Percentage of Spikes in a Burst, Shafer Lab (AID 2284017);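 on AC50: curve fitted for loss of signal so potency reflects decreased burst percentage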
Procedure, shortened: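 Compounds were tested at 0.03-40 uM on primary rat cortical neuron networks grown over microelectrodes, with at least three wells per compound. Spontaneous firing was recorded for 40 min before and 40 min after dosing, and the change in burst percentage was computed per well.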

[6] = CCTE_Shafer_MEA_acute_burst_percentage_std: CCTE's Neural Acute Assay for Standard Deviation of Burst Percentage, Shafer Lab (AID 2284018);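 further: fitted in the negative direction so actives lower burst percentage SD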
Procedure, shortened: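 Rat primary cortical neurons on 48-well MEAs, DIV 13 or 15, 37 C. 40-min baseline then 40-min recording with compound (0.03-40 uM); well-level SD of per-electrode burst spike percentage, expressed as percent change from baseline.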

[7] = CCTE_Shafer_MEA_acute_per_network_burst_spike_number_mean: CCTE's Neural Acute Assay for Average Number of Spikes in a Network Burst, Shafer Lab (AID 2284019)
Procedure, shortened: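 Rat cortical cultures, DIV 13/15; spike threshold 8x rms noise, 300-5000 Hz band-pass, 12.5 kHz sampling; wells need >/= 10 active electrodes. Compound 0.03-40 uM, 40 min, 37 C; % change vs own baseline, DMSO negative control.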

[8] = CCTE_Shafer_MEA_acute_per_network_burst_spike_number_std: CCTE's Neural Acute Assay for Standard Deviation of Number of Spikes in a Network Burst, Shafer Lab (AID 2284020);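 further: fitted for decrease in spike-number SD versus DMSO so actives lower it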
Procedure, shortened: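 Rat cortical cultures, DIV 13/15, 37 C; 20-min stabilisation, 40-min baseline, compound 0.03-40 uM, 40-min re-record. Spikes detected at 8x rms noise (300-5000 Hz band-pass). Readout: % change from baseline in per-burst spike-number SD.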

[9] = CCTE_Shafer_MEA_acute_per_network_burst_electrodes_number_mean: CCTE's Neural Acute Assay for Mean Number of Electrodes in a Network Burst, Shafer Lab (AID 2284021);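 further: curves fitted for decreases only so hits reduce electrodes per burst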
Procedure, shortened: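 Rat primary cortical neurons on 48-well MEAs, DIV 13 or 15, were treated at 0.03-40 uM. Spikes were detected at 8x rms noise and recorded at 37 C. The mean electrodes per network burst in a 40 min exposure recording was expressed as percent change from a 40 min baseline.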

[10] = CCTE_Shafer_MEA_acute_network_burst_percentage: CCTE's Neural Acute Assay for Percentage of Network Bursts, Shafer Lab (AID 2284022);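 further: curves fitted for loss so actives lower network burst percentage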
Procedure, shortened: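 Rat primary cortical neuron networks on 48-well MEA plates, DIV 13 or 15, treated acutely with compound (0.03-40 uM, at least three wells). Percent of spikes within network bursts compared between 40-min recordings before and during exposure at 37 C, expressed as percent change.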

[11] = CCTE_Shafer_MEA_acute_cross_correlation_area: CCTE's Neural Acute Assay for Area of Cross Correlation, Shafer Lab (AID 2284024);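 further: curves fitted for loss of cross-correlation area so actives lower synchrony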
Procedure, shortened: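 Rat primary cortical neurons on 48-well MEA, DIV 13 or 15; compounds 0.03-40 uM. Baseline and post-exposure 40 min recordings at 37 C; percent change in area under pooled inter-electrode cross-correlation near zero lag, relative to DMSO.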

[12] = CCTE_Shafer_MEA_acute_cross_correlation_HWHM: CCTE's Neural Acute Assay for Cross Correlation at Half Width at Half Maximum, Shafer Lab (AID 2284026);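 further: percent change per well from pre-dose baseline in spike cross-correlogram half width; hits are a decrease in cross-correlogram half width relative to DMSO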
Procedure, shortened: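 Rat primary cortical neurons on 48-well MEA plates; 40-min baseline and 40-min post-exposure recordings at 37 C on DIV 13 or 15, compounds 0.03-40 uM. Spikes detected at 8x rms noise; percent change in cross-correlogram HWHM per well vs baseline.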

[13] = CCTE_Shafer_MEA_acute_synchrony_index: CCTE's Neural Acute Assay for Synchrony, Shafer Lab (AID 2284027);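 further: network synchrony index of spontaneous spiking in primary rat cortical neurons on MEAs; fitted for loss of signal so actives lower synchrony relative to DMSO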
Procedure, shortened: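 The synchrony index is taken as percent change per well between a 40 min baseline and a 40 min recording with compound (0.03–40 uM), at 37C. Rat cortical cultures on multiwell MEAs at DIV 13 or 15, spike threshold 8× rms noise.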

[14] = target: Estrogen receptor (Homo sapiens) (UniProt P03372); experiment: CCTE_Deisenroth_AIME_96WELL_LUC_Active: CCTE's 96-well Estrogen Receptor Transactivation Assay with AIME metabolic competence (ERTA luciferase; metabolism positive), Deisenroth Lab (AID 2284023; active means hit-call score of the fitted dose curve at least 0.9, where 1 is the maximum)
Chain of Estrogen receptor (Homo sapiens) (P03372 whole entry, looked up): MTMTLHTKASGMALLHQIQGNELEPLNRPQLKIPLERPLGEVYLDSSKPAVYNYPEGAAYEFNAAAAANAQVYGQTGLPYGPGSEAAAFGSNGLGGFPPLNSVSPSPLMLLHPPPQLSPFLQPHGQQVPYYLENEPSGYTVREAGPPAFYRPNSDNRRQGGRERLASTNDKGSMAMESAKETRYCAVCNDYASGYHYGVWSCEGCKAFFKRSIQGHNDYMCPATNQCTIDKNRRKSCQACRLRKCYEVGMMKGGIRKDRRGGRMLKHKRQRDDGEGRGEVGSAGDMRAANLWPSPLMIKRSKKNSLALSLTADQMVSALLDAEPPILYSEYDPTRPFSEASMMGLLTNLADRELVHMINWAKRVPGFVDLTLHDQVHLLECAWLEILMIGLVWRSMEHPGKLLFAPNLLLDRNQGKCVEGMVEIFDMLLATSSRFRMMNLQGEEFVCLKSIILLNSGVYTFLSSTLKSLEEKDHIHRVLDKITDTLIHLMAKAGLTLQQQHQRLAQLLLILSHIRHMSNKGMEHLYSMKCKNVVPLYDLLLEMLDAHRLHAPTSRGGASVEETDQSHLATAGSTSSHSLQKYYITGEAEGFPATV
Procedure, shortened: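 Metabolism-positive mode: induced rat hepatic S9 in alginate microspheres conditions test solutions (0.002 - 200 uM, 10 points) for 2 hours. VM7Luc4E2 ER luciferase reporter cells then exposed 24 h; positive-direction fit against 17beta-estradiol, n=4 typical.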

[15] = target: Estrogen receptor (Homo sapiens) (UniProt P03372); experiment: CCTE_Deisenroth_AIME_96WELL_LUC_Inactive: CCTE's 96-well Estrogen Receptor Transactivation Assay without AIME metabolic competence (ERTA luciferase; metabolism negative), Deisenroth Lab (AID 2284025; active means hit-call score of the fitted dose curve at least 0.9, where 1 is the maximum)
Procedure, shortened: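 Metabolism-negative arm: chemicals (0.002–200 uM, 10 points) incubated 2 h with alginate-water microspheres, then medium moved onto VM7Luc4E2 cells for 24 h luciferase read-out. Positive direction vs 17beta-estradiol; n≥4 experiments.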

[16] = CCTE_Deisenroth_AIME_96WELL_CTox_Active: Cytotoxicity Assessment (CTOX) in CCTE's 96-well Estrogen Receptor Transactivation Assay with AIME metabolic competence (metabolism positive), Deisenroth Lab (AID 2284028; active means hit-call score of the fitted dose curve at least 0.9, where 1 is the maximum)
Procedure, shortened: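 Cytotoxicity in VM7Luc4E2 breast cells after 24 h exposure to medium from a 2 h metabolic pre-incubation with induced rat hepatic S9 in alginate microspheres; fluorescent live-cell protease readout, 10-point series 0.002–200 uM, n=4.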

[17] = CCTE_Harrill_HTTr_CellCount_MCF7: CCTE's Cell Proliferation Assessment for the High-Throughput Transcriptomics (HTTr) Platform, Harrill Lab (AID 2284012; active means hit-call score of the fitted dose curve at least 0.9, where 1 is the maximum;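 further: cells exposed to compound for six hours; intended direction is loss of nuclei count meaning fewer cells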)
Procedure, shortened: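 Cell count from high-content imaging of Hoechst-labeled nuclei serves as viability/growth readout. Chemicals were applied to MCF-7 cells in eight concentrations for six hours, with fitting in both directions relative to DMSO.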

[18] = target: Estrogen receptor (Homo sapiens) (UniProt P03372); experiment: CCTE_Deisenroth_AIME_384WELL_LUC_Active: CCTE's 384-well Estrogen Receptor Transactivation Assay with AIME metabolic competence (ERTA luciferase; metabolism positive), Deisenroth Lab (AID 2284030; active means hit-call score of the fitted dose curve at least 0.9, where 1 is the maximum)
Procedure, shortened: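 Chemicals (10-point, 0.002-200 uM) were first incubated 2 hours with alginate-immobilized induced male Sprague Dawley rat liver S9. The conditioned medium was then applied to VM7Luc4E2 cells for 24 hours, with ER luciferase induction read by luminescence relative to 17beta-estradiol.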

[19] = CCTE_Harrill_HTTr_Apoptosis_MCF7: CCTE's 6-hour Apoptosis Assessment for the High-Throughput Transcriptomics (HTTr) Platform, in MCF-7 cells cultured in DMEM + 10% fetal bovine serum, Harrill Lab (AID 2284011)
Procedure, shortened: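 MCF-7 cells in DMEM + 10% FBS exposed 6 h to chemicals over an eight-point dilution series. Caspase-3/7 activation imaged by high-content CellEvent Green staining; fitted bidirectionally versus DMSO.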

[20] = CCTE_Deisenroth_AIME_96WELL_CTox_Inactive: Cytotoxicity Assessment (CTOX) in CCTE's 96-well Estrogen Receptor Transactivation Assay without AIME metabolic competence (metabolism negative), Deisenroth Lab (AID 2284029; active means hit-call score of the fitted dose curve at least 0.9, where 1 is the maximum)
Procedure, shortened: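 Metabolism-negative mode: alginate-water lids without rat S9, 2 h pre-incubation of 10-point series (0.002 - 200 uM). Conditioned medium on VM7Luc4E2 cells 24 h; loss of fluorescent live-cell protease signal marks cytotoxicity.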

Measured: AC50

Cc1c(C(=O)c2c[nH]n(C)c2=O)ccc(S(C)(=O)=O)c1C1=NOCC1
not listed: [14] | [15] | [16] | [17] | [18] | [19] | [20]
inactive: all other assays above

C1CNCCN1
not listed: [14] | [15] | [16] | [17] | [18] | [19] | [20]
inactive: all other assays above

COc1ccc(C(=O)c2ccccc2)c(O)c1
active: [14] 12.6 µM | [15] 18.5 µM
inactive: [16]

O=C(O)CCC(=O)O
inactive: [17] | [18]

CC(C)(CO)C(O)C(=O)NCCCO (configuration not stated)
inactive: [17]

CC(=O)OCCc1ccccc1
inactive: [17]

CCCc1ccc(O)c(OC)c1
inactive: [17]

Oc1ccccc1Cc1ccccc1O
inactive: [19] | [7] | [8] | [9]
active: [1] 0.159 µM | [2] 7.82 µM | [3] 8.01 µM | [4] 0.1 µM | [5] 6.16 µM | [6] 8.53 µM | [10] 1.96 µM | [11] 0.156 µM | [12] 5.2 µM | [13] 8.49 µM

CC1=CCC(C(C)C)C=C1 (configuration not stated)
inactive: [17]

O=C(O)c1ccc2c(c1)C(=O)OC2=O
inactive: [19] | [18]

Oc1ccc(/C=C/c2cc(O)cc(O)c2)cc1
active: [14] 4.94 µM | [15] 15.2 µM | [16] 70.2 µM | [20] 40.5 µM
inactive: [19]

CCCCC(C=O)CC (configuration not stated)
inactive: [17]

Nc1ccc(C(=O)O)cc1
inactive: [19] | [18]

CC(=O)CCC1=C(C)CCCC1(C)C
inactive: [17]

C=C[C@@]1(C)CC(=O)[C@]2(O)[C@@]3(C)[C@@H](O)CCC(C)(C)[C@@H]3[C@H](O)[C@H](OC(C)=O)[C@@]2(C)O1
inactive: [17]

CC=CC(=O)OCC(C)C
inactive: [17]
